Data taken from ChEMBL document CHEMBL2218924, “A broad activity screen in support of a chemogenomic map for kinase signalling research and drug discovery” (Biochem J, 2013).

These molecules were tested against T1, Rhodopsin kinase GRK7 (Homo sapiens) (UniProt Q8WTQ7). Details: at 10 µM.
T1 sequence (whole entry): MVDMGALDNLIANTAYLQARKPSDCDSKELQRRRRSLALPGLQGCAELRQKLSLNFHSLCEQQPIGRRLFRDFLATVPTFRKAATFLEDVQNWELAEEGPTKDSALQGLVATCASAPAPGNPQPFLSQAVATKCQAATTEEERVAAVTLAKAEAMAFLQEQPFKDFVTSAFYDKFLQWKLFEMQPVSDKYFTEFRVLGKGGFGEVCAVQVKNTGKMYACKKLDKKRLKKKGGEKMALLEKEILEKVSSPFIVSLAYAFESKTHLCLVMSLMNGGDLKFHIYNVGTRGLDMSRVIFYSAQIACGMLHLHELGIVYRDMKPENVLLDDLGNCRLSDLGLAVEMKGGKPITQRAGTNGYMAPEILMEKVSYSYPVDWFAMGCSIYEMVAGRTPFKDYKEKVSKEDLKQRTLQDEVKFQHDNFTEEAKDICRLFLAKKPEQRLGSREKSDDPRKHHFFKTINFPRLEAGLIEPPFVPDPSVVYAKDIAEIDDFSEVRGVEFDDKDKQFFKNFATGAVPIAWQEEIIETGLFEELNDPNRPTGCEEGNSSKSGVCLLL
`Cn1c2ccccc2c2c3c(c4c5ccccc5n(CCC#N)c4c21)CNC3=O` was tested, and the residual activity was 34%. For `O=C1Nc2ccccc2/C1=C\c1c(Cl)[nH]c2ccccc12`, the residual activity was 87%. With `CCCCc1c(-c2ccc(OC)cc2)[nH]c2nccnc12` the residual activity was 92%. Molecule `Nc1nc(Nc2ccc(S(N)(=O)=O)cc2)nn1C(=O)c1c(F)cccc1F` has a residual activity of 6%. Molecule `O=C1NC(=O)C(c2c[nH]c3ccccc23)=C1c1c[nH]c2ccccc12` has a residual activity of 20%. With `COc1cc2c(cc1OC)-c1n[nH]c(Nc3cccc(F)c3)c1C2` the residual activity was 80%. Work on `CN([C@@H](Cc1ccc(OS(=O)(=O)c2cccc3cnccc23)cc1)C(=O)N1CCN(c2ccccc2)CC1)S(=O)(=O)c1cccc2cnccc12` yielded a residual activity of 85%. Work on `CC(C)(C)n1nc(Cc2cccc3ccccc23)c2c(N)ncnc21` yielded a residual activity of 56%. With `Nc1ncnc2c1cnn2-c1ccccc1` the residual activity was 94%. `O=C(Nc1nc2ccccc2n1CCN1CCOCC1)c1cccc([N+](=O)[O-])c1` showed a residual activity of 79%. With `CCCCc1c(-c2ccc(O)cc2)[nH]c2nccnc12` the residual activity was 87%. Molecule `Oc1cccc(-c2nc(N3CCOCC3)c3oc4ncccc4c3n2)c1` has a residual activity of 94%. For `CC(C)c1nn(-c2c(Cl)cccc2Cl)c2nc(Cc3ccc(OCCO)cc3)[nH]c(=O)c12`, the residual activity was 80%. `O=C(c1ccccc1)c1ccc(N2CCOCC2)cc1O` was tested, and the residual activity was 95%. Work on `O=C(c1cc2cc(O)ccc2[nH]1)c1cc2cc(O)ccc2[nH]1` yielded a residual activity of 54%. `O=c1cc(N2CCOCC2)oc2c1ccc1ccccc12` showed a residual activity of 87%. `O=C(O)/C=C/c1cc(Br)c(Br)c(Br)c1Br` showed a residual activity of 95%. `O=S(=O)(NCCNC/C=C/c1ccc(Br)cc1)c1cccc2cnccc12` was tested, and the residual activity was 58%.
